Experimental data published in PubChem BioAssay (Tox21).
Several values for one entry are separate records, joined by “and”; a condition that tells them apart may be missing. Identical values can stand only once. Records with an inconclusive call do not appear. Where a call stands in place of a potency, no number is given. A structure can be active in one record and inactive in another. Activity calls are given as the source filed them. Calls come from the whole dose curve; as a rule, active = well fitted activation curve with a large enough effect in the repeat runs; inconclusive = weak or mixed curves; inactive = flat fitted curve, though single readings scatter.

experiment: A CellTox Green Cytotoxicity Assay to monitor cytotoxicity in HEK293 cells - 8 hour (AID 1224884); details: CellTox Green fluorescence; series mostly up to 76.8 µM; note: nearly all actives have a fitted effect of over 35% in size
Description: National Center for Advancing Translational Sciences [NCATS]
NIH Chemical Genomics Center [NCGC]
U.S. Environmental Protection Agency [EPA]
National Institutes of Environmental Health Sciences [NIEHS]
National Toxicology Program [NTP]
Cell-based models are critical for drug discovery. Determining the natural cytotoxic effects resulting from test compounds is an essential research activity. A CellTox Green Cytotoxicity Assay to monitor cytotoxicity in real time of continues cell culture during 40 hours of the compound treatment was used to screen Tox21 10K library compounds in Hek293 cells. CellTox Green Cytotoxicity Assay is a nonlytic, homogeneous, biofluorescent method to measure cytotoxicity in cell culture after experimental manipulation. The assay system uses a proprietary asymmetric cyanine dye that is excluded from viable cells but preferentially stains the dead cell's DNA. […] Viable cells produce no appreciable increases in fluorescence. Therefore, the fluorescence signal produced by the binding interaction with dead cell DNA is proportional to cytotoxicity.
The mixture of Hek293 cell suspension and reagents were dispensed at 600cells/6 ul/well in 1536-well tissue culture treated black solid bottom plates using a Multidrop dispenser. After the assay plates were incubated at a 37 C/5% CO2 incubator for 5 hours, 23 nL of compounds dissolved in DMSO, positive and negative controls was transferred to the assay plate by a pintool work station. The plates were incubated at 37 C for 40 hours. The fluorescence intensity were measured at 0h, 8h, 16h, 24h, 32h and 40h time points using ViewLux plate reader during compound treatment.
Potency is the fitted concentration of half-maximal effect.

**Q.** For CC(=O)/C=C/c1ccccc1, which Potency is on record?
**A.** inactive

**Q.** With CNc1cnn(-c2cccc(C(F)(F)F)c2)c(=O)c1Cl as the compound, how does the Potency read?
**A.** inactive

**Q.** Which Potency does the source give for C[C@]12CC[C@H](O)CC1=CC[C@@H]1[C@@H]2CC[C@]2(C)C(=O)CC[C@@H]12 here?
**A.** inactive

**Q.** For O=C(O)CCCc1ccc(N(CCCl)CCCl)cc1, which Potency is on record?
**A.** inactive

**Q.** With OCCCCO as the compound, how does the Potency read?
**A.** inactive

**Q.** Which Potency does the source give for COC(=O)Nc1cccc(OC(=O)Nc2cccc(C)c2)c1 here?
**A.** inactive

**Q.** With OC[C@@H](O)[C@H]1O[C@@H]2O[C@H](C(Cl)(Cl)Cl)O[C@@H]2[C@H]1O as the compound, how does the Potency read?
**A.** inactive

**Q.** For Cc1ccc(N=C=O)cc1N=C=O, which Potency is on record?
**A.** inactive

**Q.** With C[C@H]1C(=O)O[C@@H]2CCN3CC=C(COC(=O)[C@](C)(O)[C@]1(C)O)[C@H]23 as the compound, how does the Potency read?
**A.** inactive

**Q.** Which Potency does the source give for C=CCN=C=S here?
**A.** inactive

**Q.** With [N-]=[N+]=CC(=O)OC[C@H](N)C(=O)O as the compound, how does the Potency read?
**A.** inactive

**Q.** Which Potency does the source give for CC(C)(C)C(=O)CCl here?
**A.** inactive

**Q.** Which Potency does the source give for O=[N+]([O-])c1ccc(Cl)c(Cl)c1 here?
**A.** inactive

**Q.** Which Potency does the source give for Nc1cccc(Cl)c1 here?
**A.** inactive

**Q.** For CSc1nnc(C(C)(C)C)c(=O)n1N, which Potency is on record?
**A.** inactive

**Q.** Which Potency does the source give for O=P1(NCCCl)OCCCN1CCCl (stereo not given) here?
**A.** inactive

**Q.** For Nc1ccc([As](=O)(O)O)cc1, which Potency is on record?
**A.** inactive

**Q.** For N#Cc1cccc(C#N)c1, which Potency is on record?
**A.** inactive

**Q.** For Clc1cnc(Oc2ccc(Oc3ncc(Cl)cc3Cl)cc2)c(Cl)c1, which Potency is on record?
**A.** inactive and 34.7 µM (active)

**Q.** With CCCCC(CC)C(=O)Cl (stereo not given) as the compound, how does the Potency read?
**A.** inactive

**Q.** For Cc1cccc(N)c1C, which Potency is on record?
**A.** inactive

**Q.** For CC[N+](=O)[O-], which Potency is on record?
**A.** inactive

**Q.** For Cl[C@H]1OCCO[C@@H]1Cl, which Potency is on record?
**A.** inactive

**Q.** With CN(C)C(=O)Cl as the compound, how does the Potency read?
**A.** inactive

**Q.** For CN1C(=O)CCS(=O)(=O)C1c1ccc(Cl)cc1 (stereo not given), which Potency is on record?
**A.** inactive

**Q.** For CCCOC(=O)c1ccccc1C(=O)OCCC, which Potency is on record?
**A.** inactive

**Q.** For COc1cc(-c2ccc(N)c(OC)c2)ccc1N, which Potency is on record?
**A.** inactive

**Q.** Which Potency does the source give for Cc1cccc(C)c1NC(=O)CN1CCCC1=O here?
**A.** inactive

**Q.** For CCOc1ccc(N)cc1, which Potency is on record?
**A.** inactive

**Q.** For CN(C)CCC#N, which Potency is on record?
**A.** inactive

**Q.** For CCOC(=O)CC(SP(=O)(OC)OC)C(=O)OCC (stereo not given), which Potency is on record?
**A.** inactive

**Q.** For Oc1ccc(Cl)cc1, which Potency is on record?
**A.** inactive

**Q.** For Cc1cc(O)ccc1Cl, which Potency is on record?
**A.** inactive

**Q.** Which Potency does the source give for Sc1ccccc1 here?
**A.** inactive

**Q.** For Nc1ncc([N+](=O)[O-])s1, which Potency is on record?
**A.** inactive

**Q.** With Nc1ccc(N)cc1 as the compound, how does the Potency read?
**A.** inactive

**Q.** For CN(C)NC(=O)CCC(=O)O, which Potency is on record?
**A.** inactive

**Q.** With Cl/C=C/Cl as the compound, how does the Potency read?
**A.** inactive

**Q.** With CCCCCCCCCCCCCCCCCC(=O)O as the compound, how does the Potency read?
**A.** inactive

**Q.** Which Potency does the source give for COc1nc(NC(C)C)nc(NC(C)C)n1 here?
**A.** inactive
